Source: PubChem (National Center for Advancing Translational Sciences (NCATS))
In the library only some 10% were active in any assay of this set; here they are far more common.
GPT2 inh – blocks human glutamate pyruvate transaminase 2 | AID 1671188 | actives 0.25% (n = 100,000) | Recombinant GPT2, coupled pyruvate oxidase/HRP Amplex Red fluorescence | Q8TD30 | Potency, µM (doses to about 57.7 µM), without a hit: top-dose activity change, negative = inhibition, usual class: inhibitors; further: nearly all actives have a fitted effect of over 60% in size
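GPT2 10ng/uL, a-KG 250uM, L-Ala 2mM, HEPES pH7.5 + 0.0001% Tween; 30 min RT. Then Amplex mix (PO/HRP/ThPP), 30 min RT dark, fluorescence. AOA 50uM used as positive control.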
NIH3T3 tox – cytotoxic compounds in NIH 3T3 cells | NIH 3T3 viability, CellTiter-Glo ATP luminescence, 48-72 h | Potency, µM (top dose mostly 96.7 µM), without a hit: top-dose activity change, negative = cytotoxicity, hits mostly inhibitors | actives 4.3% (n = 94,000) | AID 1345082; further: nearly all actives have a fitted effect of over 55% in size
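Viability of NIH 3T3 cells after 48 or 72 hr compound treatment at 37 °C was assessed by CellTiter-Glo, with luminescence imaged following a 10 min room-temperature step.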
HEK cytotox – kills HEK 293 cells; HEK 293 viability, ATP luminescence (CellTiter-Glo), 48-72 h; Potency, µM (titrated, usually from 115 µM), for the others: at the highest dose activity change, negative = cytotoxicity, actives largely listed as inhibitors; actives 6.6% (n = 94,000); further: nearly all actives have a fitted effect of over 60% in size
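Luminescence from cellular ATP, measured with CellTiter-Glo, indicates HEK 293 viability. Cells plated at 250 cells/well are treated with compound for 48 or 72 hr at 37 degree Celsius before reagent addition.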
hNpr1 antagonist – antagonists of human natriuretic peptide receptor Npr1; P16066; HEK293 hNpr1 GloSensor cGMP, ANP-stimulated luminescence; Potency, µM (top dose mostly 46.3 µM), inactives show at the top dose activity change, negative = inhibition, most hits filed as inhibitors; actives 1.6% (n = 76,000); AID 1347048; calls by dose curve; further: nearly all actives have a fitted effect of over 60% in size
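Compound pre-incubated 30 min at room temperature on GloSensor-loaded HEK293 cells stably carrying hNpr1 and the pGS-40F cGMP biosensor. Stimulation uses hNppA at 0.1 nM final; luminescence is taken at baseline and 20 min post-agonist.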
Luciferase inh – inhibitors of firefly (Photinus pyralis) luciferase | P08659 | actives 2.5% (n = 76,000) | purified P. pyralis luciferase, luminescence, biochemical | Potency, µM (doses to about 115 µM), actives largely listed as inhibitors; further: nearly all actives have a fitted effect of over 65% in size
Target sequence (P08659 whole entry, looked up): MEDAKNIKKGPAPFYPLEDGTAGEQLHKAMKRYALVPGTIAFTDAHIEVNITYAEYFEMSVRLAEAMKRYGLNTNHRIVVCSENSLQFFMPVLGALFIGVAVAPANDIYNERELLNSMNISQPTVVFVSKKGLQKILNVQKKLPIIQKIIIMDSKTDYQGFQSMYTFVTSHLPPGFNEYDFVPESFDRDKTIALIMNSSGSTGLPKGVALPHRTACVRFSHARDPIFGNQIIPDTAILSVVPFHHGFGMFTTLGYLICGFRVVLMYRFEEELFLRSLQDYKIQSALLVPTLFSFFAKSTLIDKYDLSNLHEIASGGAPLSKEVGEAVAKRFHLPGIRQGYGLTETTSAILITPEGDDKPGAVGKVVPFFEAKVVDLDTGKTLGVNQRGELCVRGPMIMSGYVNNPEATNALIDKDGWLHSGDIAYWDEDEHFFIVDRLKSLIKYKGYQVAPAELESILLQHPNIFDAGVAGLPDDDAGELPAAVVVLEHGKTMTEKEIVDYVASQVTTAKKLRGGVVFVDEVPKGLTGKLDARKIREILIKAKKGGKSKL
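Cell-free enzyme assay, 10nM P. pyralis luciferase, luciferin and ATP each at 10uM. Inhibition profiled over a 6-point titration, read as luminescence.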
An asterisk follows results filed as active; i = inactive; ? = inconclusive; · = no result given; [ ] = another dose, or the depositor's remark. Unless noted, the call rests on the fitted dose curve; in most records, active means well fitted curve in the direction sought with a large enough effect; inconclusive means small, poorly fitted or top-dose-only effect, or another doubt; inactive means no such curve, though single readings can be large; an effect the other way counts as inactive or inconclusive. On the % scale 0 is the no-effect control and ±100 the full control effect; potency means the concentration at half of the fitted maximal effect.

SMILES	GPT2 inh	NIH3T3 tox	HEK cytotox	hNpr1 antagonist	Luciferase inh
COc1ccc(N2CC(C(=O)N3CCC(C(=O)NC(C)C)C3)NC2=O)cc1 (stereo not given)	?	-7.5%	i	21.4%	i
Cc1cc(-c2ccnc(-c3nnc(C)n3CCN3CCOCC3)c2)ccn1	i	89.1µM*	-6.4%[172 µM]	1.2%[70.6 µM]	i
COc1ccc(-c2noc(-c3ccc(N4C[C@H]5CC[C@H]4C5)nc3)n2)cc1	-2.6%	-22.2%	?	?	25.1µM*
Cc1cnc(NC(=O)c2ccc3c(c2)OCCN(CCC(C)C)C3)s1	-3.4%[88.5 µM]	?	?	-22.5%[70.6 µM]	?
CCOc1ccccc1C(=O)NC1CCN(c2cc(-c3ccccc3)[nH]n2)C1 (stereo not given)	?	?	?	1.8%	i
O=C(C1CCN(CC2CC2)CC1)N1CCC(c2nc3ncccc3[nH]2)CC1	i	-3.5%	i	·	·
CC(=O)Nc1ccc(CC(=O)N2CCc3c(nc4cc(-c5ccccc5Cl)[nH]n4c3=O)C2)cc1	i	-18.2%	-2.4%	-13.5%	?
CCc1nc(N2CCc3ccccc3C2)ncc1C(=O)O	-2.8%	25.1µM*	31.6µM*	-22.0%	22.4µM*
Fc1ccccc1CNC[C@H]1Cn2cc(-c3ccccc3)nc2CO1	-2.6%[88.5 µM]	-27.6%[138 µM]	?	3.4%[70.6 µM]	63.1µM*
CC(=O)N[C@@H]1C=C[C@@H](c2c(C)nn(-c3ccc(C)c(Cl)c3)c2C)C1	2.2%[88.5 µM]	79.4µM*	?	?	?
O=C(c1nc2c(o1)CCN(Cc1cc(F)ccc1F)CC2)N1CCOCC1	3.7%[88.5 µM]	-22.4%[138 µM]	?	0.7%[70.6 µM]	i
CN(Cc1cccnc1)C1CCCc2ccccc21 (stereo not given)	i	?	56.2µM*	-0.3%[70.6 µM]	i
CC(C)(C)COC(=O)N1C[C@@H](CO)[C@@H]2Oc3c(F)cccc3[C@@H]21	·	31.6µM*	?	·	·
CCc1cccc(NC(=O)c2ccc3c(c2)N(CC)C2CCCCCN2C3=O)c1 (stereo not given)	i	?	31.6µM*	1.7%	i
CN1CC(=O)N(C2CCCC2)Cc2c1ncnc2N1CCN(c2ncccn2)CC1	-15.4%	-20.8%	-24.1%	-14.1%	i
CC(=O)c1ccc(NC(=O)O[C@@H]2CO[C@H]3[C@@H]2OC[C@@H]3NC(=O)C2CC2)cc1	-3.2%[88.5 µM]	-3.5%[174 µM]	-5.9%[172 µM]	6.0%[70.6 µM]	i
CC1=C[C@@H](CN2CCC(O)CC2)[C@H](C(C)C)C[C@H]1Cc1nnc(-c2ccc(N(C)C)cc2)o1	1.1%	39.8µM*	?	5.5%	i
Cn1c(Cn2cccn2)nnc1C1CCCN(C(=O)c2ccc(=O)[nH]c2)C1 (stereo not given)	-27.2%	-12.5%	-25.6%	4.2%	i
Cc1cc(-c2cnc3[nH]cc(CC(N)=O)c3c2)ccn1	1.0%[88.5 µM]	?	-26.9%[230 µM]	-0.5%[70.6 µM]	i
O=C(O)Cn1nc(C2CC2)nc1CCc1nc2ccccc2s1	-4.6%	0.4%	-2.1%	1.4%	i
O=c1n(-c2ccc([N+](=O)[O-])cc2)nc2n1CCN(Cc1ccc(F)cc1)C2	-8.6%	?	35.5µM*	?	i
O=C(c1ccc(CN2CCCCC2)cc1)N1CCOC2(CNCCOC2)C1 (stereo not given)	-17.0%	2.9%	-28.9%	3.3%	i
Cc1ccc(C)c(S(=O)(=O)N2c3ccccc3CC2c2nc(C(C)C)no2)c1 (stereo not given)	i	?	14.1µM*	·	·
O=C1NCCCCCN(C(=O)CCCc2ccccc2)[C@H]2CCC[C@@H]12	i	-21.7%	-24.7%	5.7%	i
COc1ccc(C2Cn3cnc(C(=O)N4CCC(C(=O)Nc5ccccc5)CC4)c3CO2)cc1 (stereo not given)	i	0.5%	2.0%	-15.6%	?
SMILES	GPT2 inh	NIH3T3 tox	HEK cytotox	hNpr1 antagonist	Luciferase inh
COc1ccc(Nc2cnc3ccc(-c4ccc(OC)c(OC)c4)nn23)cc1	i	14.1µM*	?	-0.8%[70.6 µM]	17.8µM*
Cn1c(=O)cc(N2CCCC(N)C2)n(Cc2ccccc2C#N)c1=O (stereo not given)	-1.7%	·	·	·	·
O=C(Cc1cccc(Cl)c1)N1CCC2(CC1)CCN(Cc1cccs1)c1ccccc1O2	-29.5%	?	25.1µM*	12.8%	i
COc1ccc(-c2cnc3n[nH]c(-c4ccc(F)cc4C)c3n2)cn1	-8.7%[88.5 µM]	50.1µM*	50.1µM*	-2.6%[70.6 µM]	i
O=C(Nc1ccccc1)O[C@@H]1CO[C@H]2[C@@H]1OC[C@@H]2NC(=S)Nc1ccccc1	-5.0%[88.5 µM]	-18.3%[138 µM]	-26.4%[172 µM]	-4.6%[70.6 µM]	i
C=CCOc1cc(C)c2c(c1C)[C@H](O)C([C@H](C)C(=O)N(C)Cc1ccccc1)CC2 (stereo not given in full)	-3.6%[88.5 µM]	70.8µM*	?	-4.5%[70.6 µM]	i
COc1ccccc1Cn1c(=O)c(C(=O)N2CCN(Cc3ccccc3)CC2)nc2cccnc21	-0.6%	-22.3%	?	·	·
Cc1ccc(-n2c(C3CCN(C(=O)c4cc(F)ccc4F)CC3)n[nH]c2=O)cc1	3.0%	?	-5.2%	2.9%	i
COc1ccccc1Nc1ccnc(N2CCN([S+](=O)([O-])c3c(C)noc3C)CC2)n1	3.2%	?	?	·	·
Cc1ccccc1NCc1nc2c(n1Cc1ccccc1)C(=O)N(CCOc1ccccc1)CCN2	-14.0%	31.6µM*	?	-19.0%	i
Cc1cc(S(=O)(=O)N2CCC(n3cnnc3C)CC2)ccc1F	4.2%	i	-2.9%	-1.8%	i
COc1ccc(-c2ccc(C(=O)N[C@@H]3COCC[C@H]3OC)o2)cc1	i	-29.3%	-19.7%	-2.3%	35.5µM*
COc1ccc(C(=O)Nc2nc3c(s2)C[C@@H]2[C@](C)(CO)[C@H](O)CC[C@@]2(C)[C@@H]3CC(=O)N2CCC(C)CC2)cc1	-4.1%	17.8µM*	?	-13.7%	i
Cc1ccc(Nc2ccnc(N3CCCC(C(=O)NCCCc4ccccc4)C3)n2)cc1 (stereo not given)	i	?	5.01µM*	·	·
O=C(Cn1nc2c(cc1=O)CCCCC2)NCc1ccccc1	i	i	4.7%	0.9%	?
COc1cccc(-c2cn3cc(C(=O)NCCc4ccc(Cl)cc4)nc3s2)c1	i	-13.4%	31.6µM*	·	·
CC1=C[C@@H](CNC(=O)COCC(=O)O)[C@H](C(C)C)C[C@H]1Cc1nc2c(C)cccc2[nH]1	i	-11.0%[174 µM]	-22.0%[172 µM]	-5.2%[70.6 µM]	i
O=C(NCCc1ccccc1F)C1CCN(c2nccc(Nc3ccccc3F)n2)CC1	-1.2%	?	31.6µM*	·	·
Cc1noc(C)c1CN1CCC2(CC1)COCCN2C(=O)OCc1ccccc1	-3.5%[88.5 µM]	-11.8%[138 µM]	?	-2.1%[70.6 µM]	i
COc1ncccc1CNC[C@H]1Cn2cc(-c3ccc4c(c3)OCCCO4)nc2CO1	i	?	89.1µM*	-2.1%[70.6 µM]	50.1µM*
O=C(Cc1noc2ccccc12)N1CCCn2nc(CO)cc2C1	-3.2%	i	i	3.4%	i
